# According to article PMC4336329 (PLoS ONE, 2015):
# The whole screen tested about 310,000 compounds, of which about 14,000 (4.5%) showed an effect of 50% or more. Effects have a minus sign here. This is one part of a sample in which strong results are shown more often than they occur.
# Target: human ether-à-go-go-related gene (hERG) potassium channel (human, UniProt Q12809)
# Test: primary screen, population patch clamp on CHO cells stably expressing hERG; higher = less effect of the substance
# 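Also: peak tail current of the secondary pulse compared with the same well before compound.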
# Sequence of human ether-à-go-go-related gene (hERG) potassium channel (Q12809 whole entry, looked up): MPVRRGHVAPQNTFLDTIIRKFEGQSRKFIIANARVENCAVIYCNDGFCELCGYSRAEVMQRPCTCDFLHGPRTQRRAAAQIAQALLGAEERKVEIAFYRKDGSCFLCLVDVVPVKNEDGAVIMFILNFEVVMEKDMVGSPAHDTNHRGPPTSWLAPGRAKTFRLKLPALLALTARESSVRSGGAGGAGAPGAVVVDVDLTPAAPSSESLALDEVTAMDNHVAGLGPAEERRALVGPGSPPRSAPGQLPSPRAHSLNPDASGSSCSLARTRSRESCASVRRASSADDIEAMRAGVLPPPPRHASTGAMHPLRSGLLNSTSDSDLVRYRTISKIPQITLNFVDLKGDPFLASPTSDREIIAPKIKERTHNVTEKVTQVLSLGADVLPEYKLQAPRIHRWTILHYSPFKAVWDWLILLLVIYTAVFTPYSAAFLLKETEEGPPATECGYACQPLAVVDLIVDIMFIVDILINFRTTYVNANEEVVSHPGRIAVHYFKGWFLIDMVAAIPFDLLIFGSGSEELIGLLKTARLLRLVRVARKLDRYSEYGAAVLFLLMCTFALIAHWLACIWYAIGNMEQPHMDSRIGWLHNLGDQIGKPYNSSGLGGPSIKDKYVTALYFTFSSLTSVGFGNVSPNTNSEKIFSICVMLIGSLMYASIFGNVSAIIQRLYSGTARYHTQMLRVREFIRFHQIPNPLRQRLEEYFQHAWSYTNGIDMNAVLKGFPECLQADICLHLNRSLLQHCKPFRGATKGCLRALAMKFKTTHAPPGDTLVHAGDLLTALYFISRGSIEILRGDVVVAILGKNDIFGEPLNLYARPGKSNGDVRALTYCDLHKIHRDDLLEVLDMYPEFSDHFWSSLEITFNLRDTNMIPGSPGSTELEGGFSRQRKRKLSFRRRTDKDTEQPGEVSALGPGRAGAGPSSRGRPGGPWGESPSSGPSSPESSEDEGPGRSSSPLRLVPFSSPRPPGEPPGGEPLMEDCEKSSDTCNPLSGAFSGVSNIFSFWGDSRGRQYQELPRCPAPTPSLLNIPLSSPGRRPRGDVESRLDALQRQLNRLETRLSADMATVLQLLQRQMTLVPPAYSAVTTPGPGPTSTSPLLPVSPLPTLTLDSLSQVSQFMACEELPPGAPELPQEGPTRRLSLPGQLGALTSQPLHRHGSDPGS
row,Structure (SMILES),"hERG current change (%, negative = inhibition) at 10uM [%]"
1,CN1CCN(c2ccc(NC(=O)c3ccc(C#N)cc3F)cc2Cl)CC1,-53.7
2,CCOc1ccc(OCC)c(NC(=O)CN2CCN(c3ccc(C)cc3C)CC2)c1.Cl,-0.937
3,CN(C(=O)c1cc(COc2ccc(F)c(F)c2)on1)C1CCOC1 (stereo not drawn),-13.1
4,O=C(NNC(=O)c1nn(-c2ccc(F)cc2)ccc1=O)c1ccccc1Cl,-5
5,CCCn1c(-c2cccc(F)c2)nc2c1c(=O)[nH]c(=O)n2Cc1ccccc1,17.5
6,COc1cccc(-n2nnc3c(=O)n(CC(=O)OCc4ccccc4)cnc32)c1,9.39
7,Cc1cc(C)n2nc(N)c(N=Nc3ccccc3)c2n1,-3.32
8,C=CCn1c(N2CCN(c3ccc(OC)cc3)CC2)nc2c1c(=O)[nH]c(=O)n2C,-24.6
9,Cc1ccc(NC(=S)NCC2CCN(C(C)c3ccccc3)C2)cc1C (stereo not drawn),-44.6
10,CCC(Sc1nc2ccncc2[nH]1)C(=O)Nc1cc(Cl)ccc1C (stereo not drawn),-44.3
11,C[N+]1(CCC(C(N)=O)(c2ccccc2)c2ccccc2)CCCCC1.[Br-],10.7
12,COCCn1cc(C(=O)c2ccccc2OCC(=O)Nc2cc(C)on2)cc(C#N)c1=O,10.3
13,COc1ccc(N(CC(=O)NCc2ccc(Cl)cc2)S(=O)(=O)c2c(C)n[nH]c2C)cc1,-57.4
14,CCOC(=O)C1=C(C)N=c2s/c(=C\c3ccc(O)c([N+](=O)[O-])c3)c(=O)n2C1c1ccccc1OC (stereo not drawn),-61.7
15,OCCCc1nc2ccccc2n1Cc1ccccc1,7.46
16,CCCc1cc(N2CCCC(C(=O)Nc3c(OC)cccc3OC)C2)n2ncnc2n1 (stereo not drawn),-10.7
17,Cc1ccc(-n2c(C)nc3ccsc3c2=O)cc1,1.42
18,COc1ccc2cnn(-c3ccc(OC(F)(F)Cl)cc3)c(=O)c2c1OC,6.28
19,Br.C=CCn1c(C)csc1=Nc1ccc(C(=O)O)cc1,13.5
20,CCOC(=O)c1sc(=S)n(-c2ccc(Cl)cc2)c1C,-37.4
21,COc1ccc(Cl)cc1N1C(=O)C2CCCN2C1c1ccccc1F (stereo not drawn),-0.486
22,CN(C(=O)CSc1nnc(-c2ccc(Cl)cc2)n1CC1CCCO1)C1CCS(=O)(=O)C1 (stereo not drawn),-0.671

row,Structure (SMILES),"hERG current change (%, negative = inhibition) at 10uM [%]"
1,Cc1cc2cc(CNC(=S)NC3CCCCC3)ccc2n1C,13.8
2,CC(NC(=O)c1ccc2c(c1)OCO2)C(c1cccs1)N1CCN(c2ccccc2)CC1 (stereo not drawn),3.68
3,COc1cc(C)c(CN2CCN(C(C)C(=O)NC(C)c3ccccc3)CC2)cc1OC (stereo not drawn),-18.3
4,CC(=O)c1ccc(-c2ccccc2OC(F)(F)F)o1,-10.7
5,O=C(c1cc(-c2ccncc2)nc2ccc(Br)cc12)N1CCN(Cc2ccc3c(c2)OCO3)CC1,-56.5
6,O=C(O)c1ccc2c(=O)n3c(nc2c1)/C(=C/c1ccccc1Br)CC3,4.66
7,CCOc1ccc(CN2CCN(Cc3[nH]c4ccccc4c3C)CC2CCO)cc1 (stereo not drawn),-75.8
8,Cn1nnnc1SCC(=O)Nc1nn(-c2ccccc2)nc1C(N)=O,-13.8
9,Cc1ccc(N(CC(O)CN2C(=O)NC(C)(C)C2=O)S(=O)(=O)c2ccc([N+](=O)[O-])cc2)cc1 (stereo not drawn),-32.7
10,Cc1cc(C)c(C)c(S(=O)(=O)Nc2ccccc2C(=O)NCCCN2CCOCC2)c1C,-88.5
11,O=C1CCCC/C1=C/NCc1ccc(F)cc1,6.07
12,COC(=O)c1ccc(CSc2nnc(CS(=O)Cc3ccc(Br)cc3)n2-c2ccccc2)cc1 (stereo not drawn),-12
13,Cc1cc2ncn(CC(C)C)c2cc1C,-3.79
14,Cc1ccc(S(=O)(=O)N2CCCC2)cc1C(=O)N1CCN(Cc2ccccc2)CC1,-8.29
15,CCn1cc(CN2CCCC(C(=O)c3ccc(-c4ccccc4)cc3)C2)cn1 (stereo not drawn),-59.1
16,CC(NCCC(Cc1ccccc1)c1ccco1)c1ccccc1 (stereo not drawn),-22
17,Cc1ccc(CNC(=O)CCCn2nc(C)c3c(C)n(-c4ccccc4)nc3c2=O)cc1,5.48
18,CSc1ccccc1OCc1cc(C(=O)N2CCC(c3ccncc3)CC2)no1,-58.5
19,Cc1nc(N2CCC(C(N)=O)CC2)c2c(-c3cccs3)csc2n1,-0.812
20,COc1ccc(NC(=O)CN2CCC(C(N)=O)(N3CCCCC3)CC2)c(OC)c1,1.56
21,O=C(Cn1nc(-c2ccccc2)ccc1=O)NCCN1CCN(Cc2ccccc2)CC1,-19.1
22,CCc1nc(CN2CCN(c3ccc(C(F)(F)F)cn3)CC2)c(C)[nH]1,-55.6

row,Structure (SMILES),"hERG current change (%, negative = inhibition) at 10uM [%]"
1,S=C(NCCc1ccccc1)N1CCN(C23CC4CC(CC(C4)C2)C3)CC1,-75.2
2,Cc1cccc(NC(=O)CCN2CC(C)CC(C)C2)c1.Cl (stereo not drawn),-49.2
3,O=C(/C=C/c1ccccc1)OCC(=O)N1CCCC1,0.185
4,CCC(C)NCCCOc1ccc(Cl)cc1C(C)(C)C.O=C(O)C(=O)O (stereo not drawn),-8.48
5,CN1CCN(c2ccc(S(=O)(=O)N3CCCCC3)cc2NC(=O)c2cccc([N+](=O)[O-])c2)CC1,-65.8
6,O=S(=O)(c1ccc(NC(=S)N/N=C/c2c3ccccc3cc3ccccc23)cc1)N1CCOCC1,8.09
7,Cn1c(N)c(C(=O)COC(=O)CCc2nc3ccccc3s2)c(=O)n(C)c1=O,5.93
8,Cc1cc(C)n2nc(SCC(=O)NC3CCCCC3)nc2n1,1.68
9,CS(=O)(=O)N(CC(=O)NCc1ccncc1)C1CCCCC1,1.91
10,Cc1ccc(OCC(O)CNCc2ccc(F)cc2)cc1 (stereo not drawn),-40.5
11,O=C(Cc1ccccc1)N1CCN=C1SCc1ccc([N+](=O)[O-])cc1,-55.5
12,COc1ccc(Cn2nnnc2C(c2cc3cccc(C)c3[nH]c2=O)N2CCN(C)CC2)cc1 (stereo not drawn),29.6
13,Cc1ncc2c(c1OC(=O)c1ccccc1)COC(C)(C)OC2,-6.46
14,Cc1oc2cc3oc(=O)c(CCC(=O)N4C[C@H]5C[C@@H](C4)c4cccc(=O)n4C5)c(C)c3cc2c1C,-54
15,Cc1nn(-c2ccc(Cl)cc2)c2[nH]c(=O)c(CNCc3ccc4c(c3)OCO4)cc12,-70
16,O=C(CCl)N(Cc1cc(=O)[nH]c2ccccc12)c1ccccc1,0.288
17,COc1ccccc1N(CC(=O)NC1CCCC1)S(=O)(=O)c1ccc(C)cc1,-5.82
18,CCOC(=O)CSc1nnc(Cc2ccccc2)n1CC1CCCO1 (stereo not drawn),5
19,CCOC(=O)CC(C)(C)/C(C)=N/Nc1ccc([N+](=O)[O-])cc1[N+](=O)[O-],-24.5
20,Cc1cc(C(=O)NC2CC(C)(C)Cc3c2cnn3-c2ccc(F)cc2)nn1C (stereo not drawn),-14.8
21,COc1cc(NC(=S)NCCC(c2ccccc2)c2ccccc2)cc(OC)c1,3.35
22,O=C(OCn1ncc(Cl)c(Cl)c1=O)c1ccc(F)cc1,-3.74

row,Structure (SMILES),"hERG current change (%, negative = inhibition) at 10uM [%]"
1,Cc1c(CCO)sc[n+]1CC(=O)OC12CC3CC(CC(C3)C1)C2.[Cl-],19.8
2,N/C(Cc1ccc([N+](=O)[O-])cc1)=N\OC(=O)Cc1ccccc1,-50.7
3,CC(=O)NC(C)c1cc(Cl)c2ccccc2c1O (stereo not drawn),1.04
4,C=CCC(=O)N1CCCC(CO)(Cc2ccc(F)cc2F)C1 (stereo not drawn),0.892
5,CC1CN(C(=O)COC(=O)c2c(Cl)cccc2Cl)CC(C)O1 (stereo not drawn),6.73
6,CC[C@H]1CN(C)C[C@@]2(C(=O)OC)Cc3c([nH]c4ccccc34)C(=O)C[C@@H]12,9.71
7,COCCNCC(=O)Nc1ccc(OC(F)(F)F)cc1.Cl,-33.9
8,Brc1cccc(OCCN2CCc3ccccc3C2)c1.Cl,-5.84
9,Clc1ccc(-c2nc(/C=N/N3CCOCC3)c3ccccn23)cc1,-5.18
10,COC(C(=O)N/N=C(\C)CC(=O)Nc1ccc(Cl)cc1C)c1ccccc1 (stereo not drawn),-10.5
11,CC1=C(C(=O)N(C)C)C(c2ccccc2OC(F)F)NC(=O)N1 (stereo not drawn),3.49
12,N=C1SCC(=O)N1c1ccc(Cl)cc1,8.91
13,CCC(CC)c1nnc(NC(=O)c2c(-c3ccccc3)noc2C)s1,-9.78
14,Cc1ccc(C(=O)N/C(=C\c2ccco2)C(=O)NCCN2CCCCC2)cc1C,-60.1
15,Cc1cc(C)c(Cn2c(=O)n(CCCC(=O)NCc3ccco3)c(=O)c3sccc32)c(C)c1,6.15
16,COc1ccccc1/C=N/Nc1nc(C)c(C(C)=O)s1,5
17,Cc1cc(CNC(=O)C2CCC(=O)N(CCc3ccc(Cl)cc3)C2)no1 (stereo not drawn),-39.7
18,Br.N=C1c2ccccc2CN1c1ccc(N2CCOCC2)c(S(=O)(=O)Nc2ccc(Cl)cc2)c1,-81
19,C=CCN1C(=O)/C(=C/c2ccc(OC)cc2)S/C1=N/c1nccs1,13.4
20,COc1ccc2[nH]c(CN3CCN(CCC(C)C)C(CCO)C3)c(C)c2c1 (stereo not drawn),23.5
21,O=C(NCCOc1ccc(Cl)cc1)C1CC(=O)N(c2ccc(F)cc2)C1 (stereo not drawn),-69.4
